The supplement of paper PMC10849652
Targets with a hit are over-represented here; the source holds about 7,900 in all. About 0.6% of all pairs of compound and target were hits.

Compound: c1cn2cc(-c3ccc4cn[nH]c4c3)nc(Nc3ccc(N4CCOCC4)cc3)c2n1 [entospletinib]
Assay: log2 fold change, soluble protein after heating vs DMSO (PISA); higher = thermal stabilisation; K562 cells, 10 uM, 30 min; active = over 0.2 and 3.5 SD of the protein, either way, in both replicates (recomputed)
Summary of the method: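 K562 cells at 2×10^6 cells/mL were treated for 30 min with 10 μM compound, and aliquots were heated for 3 min over 48°C-58°C before pooling. Extraction used PBS with 0.5% NP-40 at 4°C, and soluble protein was the supernatant after 21,000xg for 90 min, measured by TMTpro 16plex LC-MS/MS with channel sums equalised. Thermal stability values, relative to control samples and from duplicates, are log2 fold changes.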

Sequence of UniProt Q8IWV8 (Q8IWV8 whole entry, looked up): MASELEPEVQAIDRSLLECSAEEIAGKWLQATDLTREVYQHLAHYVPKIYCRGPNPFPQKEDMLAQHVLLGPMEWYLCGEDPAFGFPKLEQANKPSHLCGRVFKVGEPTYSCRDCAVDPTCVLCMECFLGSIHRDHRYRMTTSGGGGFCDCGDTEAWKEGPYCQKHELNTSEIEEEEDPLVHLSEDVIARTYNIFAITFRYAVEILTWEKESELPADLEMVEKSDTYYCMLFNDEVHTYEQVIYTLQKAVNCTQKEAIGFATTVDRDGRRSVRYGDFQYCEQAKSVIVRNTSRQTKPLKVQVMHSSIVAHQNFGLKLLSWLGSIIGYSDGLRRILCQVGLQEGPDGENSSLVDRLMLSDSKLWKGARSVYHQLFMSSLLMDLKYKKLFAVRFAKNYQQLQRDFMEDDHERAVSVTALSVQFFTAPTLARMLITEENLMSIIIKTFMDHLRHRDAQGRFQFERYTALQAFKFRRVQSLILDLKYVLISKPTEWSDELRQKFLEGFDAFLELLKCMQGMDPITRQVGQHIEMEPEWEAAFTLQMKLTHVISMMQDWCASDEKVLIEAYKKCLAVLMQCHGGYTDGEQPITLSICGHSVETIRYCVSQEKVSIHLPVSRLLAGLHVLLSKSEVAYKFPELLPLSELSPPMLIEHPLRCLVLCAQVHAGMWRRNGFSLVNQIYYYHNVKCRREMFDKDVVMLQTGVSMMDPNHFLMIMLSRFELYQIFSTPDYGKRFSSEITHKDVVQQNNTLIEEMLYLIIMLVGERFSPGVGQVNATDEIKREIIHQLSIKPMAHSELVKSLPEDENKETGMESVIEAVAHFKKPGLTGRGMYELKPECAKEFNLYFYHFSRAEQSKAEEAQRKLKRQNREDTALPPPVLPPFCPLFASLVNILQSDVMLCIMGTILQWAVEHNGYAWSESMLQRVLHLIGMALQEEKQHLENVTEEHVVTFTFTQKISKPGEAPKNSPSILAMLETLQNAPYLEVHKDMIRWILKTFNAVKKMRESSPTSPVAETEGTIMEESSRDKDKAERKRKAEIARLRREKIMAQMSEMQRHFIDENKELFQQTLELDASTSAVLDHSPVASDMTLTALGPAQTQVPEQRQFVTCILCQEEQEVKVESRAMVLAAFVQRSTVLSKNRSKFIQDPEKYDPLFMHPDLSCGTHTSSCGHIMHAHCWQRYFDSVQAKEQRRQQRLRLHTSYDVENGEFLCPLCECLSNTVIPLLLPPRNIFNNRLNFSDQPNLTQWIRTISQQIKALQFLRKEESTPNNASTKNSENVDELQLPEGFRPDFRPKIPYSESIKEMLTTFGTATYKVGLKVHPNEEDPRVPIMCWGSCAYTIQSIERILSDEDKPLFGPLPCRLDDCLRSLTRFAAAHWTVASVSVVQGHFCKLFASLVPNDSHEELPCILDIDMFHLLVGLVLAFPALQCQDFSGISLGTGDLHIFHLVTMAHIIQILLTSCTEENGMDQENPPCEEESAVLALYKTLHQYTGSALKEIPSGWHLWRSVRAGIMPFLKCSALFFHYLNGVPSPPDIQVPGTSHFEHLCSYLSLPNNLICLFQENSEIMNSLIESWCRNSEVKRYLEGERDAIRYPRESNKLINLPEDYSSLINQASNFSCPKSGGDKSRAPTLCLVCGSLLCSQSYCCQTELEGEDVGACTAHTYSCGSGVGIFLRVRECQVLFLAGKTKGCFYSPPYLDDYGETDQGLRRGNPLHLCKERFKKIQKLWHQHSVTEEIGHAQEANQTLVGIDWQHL
Sequence of UniProt P61960 (P61960 whole entry, looked up): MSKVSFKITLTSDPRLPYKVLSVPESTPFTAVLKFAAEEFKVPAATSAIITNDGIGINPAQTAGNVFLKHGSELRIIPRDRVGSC
Sequence of UniProt Q96AX1 (Q96AX1 whole entry, looked up): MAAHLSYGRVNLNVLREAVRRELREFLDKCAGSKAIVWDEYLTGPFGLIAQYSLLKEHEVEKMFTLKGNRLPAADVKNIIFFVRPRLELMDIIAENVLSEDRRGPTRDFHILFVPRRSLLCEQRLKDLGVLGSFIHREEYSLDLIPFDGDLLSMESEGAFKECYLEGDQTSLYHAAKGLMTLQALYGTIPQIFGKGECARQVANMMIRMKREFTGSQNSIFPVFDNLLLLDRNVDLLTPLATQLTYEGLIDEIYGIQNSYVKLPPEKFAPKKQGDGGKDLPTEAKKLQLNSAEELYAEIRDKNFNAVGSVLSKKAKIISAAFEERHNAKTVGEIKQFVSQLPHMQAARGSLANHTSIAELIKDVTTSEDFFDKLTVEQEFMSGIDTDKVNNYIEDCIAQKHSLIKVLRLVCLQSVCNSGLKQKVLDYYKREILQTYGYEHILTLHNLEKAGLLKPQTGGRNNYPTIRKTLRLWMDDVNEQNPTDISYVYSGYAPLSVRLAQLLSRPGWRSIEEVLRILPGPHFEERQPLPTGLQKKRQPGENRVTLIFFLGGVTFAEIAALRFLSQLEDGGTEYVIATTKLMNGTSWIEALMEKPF
Sequence of UniProt Q9NV66 (Q9NV66 whole entry, looked up): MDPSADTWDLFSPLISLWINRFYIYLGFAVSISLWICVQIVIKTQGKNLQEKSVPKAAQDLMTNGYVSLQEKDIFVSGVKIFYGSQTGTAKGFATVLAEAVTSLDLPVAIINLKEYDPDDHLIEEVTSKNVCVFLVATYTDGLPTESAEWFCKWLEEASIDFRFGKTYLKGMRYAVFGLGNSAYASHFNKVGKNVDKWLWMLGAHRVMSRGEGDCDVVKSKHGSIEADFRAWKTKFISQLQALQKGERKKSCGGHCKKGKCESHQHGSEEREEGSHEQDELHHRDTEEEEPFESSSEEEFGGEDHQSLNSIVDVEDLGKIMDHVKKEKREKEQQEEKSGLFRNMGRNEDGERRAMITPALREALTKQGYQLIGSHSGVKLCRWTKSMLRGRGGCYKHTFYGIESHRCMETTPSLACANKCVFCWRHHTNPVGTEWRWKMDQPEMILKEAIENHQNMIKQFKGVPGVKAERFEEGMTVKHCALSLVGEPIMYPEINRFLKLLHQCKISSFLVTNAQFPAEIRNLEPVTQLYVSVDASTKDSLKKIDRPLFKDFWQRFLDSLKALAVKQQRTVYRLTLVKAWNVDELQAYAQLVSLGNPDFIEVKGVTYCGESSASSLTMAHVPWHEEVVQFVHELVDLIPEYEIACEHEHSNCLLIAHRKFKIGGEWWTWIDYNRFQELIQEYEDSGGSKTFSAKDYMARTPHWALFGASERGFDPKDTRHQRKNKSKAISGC
Sequence of UniProt O43379 (O43379 whole entry, looked up): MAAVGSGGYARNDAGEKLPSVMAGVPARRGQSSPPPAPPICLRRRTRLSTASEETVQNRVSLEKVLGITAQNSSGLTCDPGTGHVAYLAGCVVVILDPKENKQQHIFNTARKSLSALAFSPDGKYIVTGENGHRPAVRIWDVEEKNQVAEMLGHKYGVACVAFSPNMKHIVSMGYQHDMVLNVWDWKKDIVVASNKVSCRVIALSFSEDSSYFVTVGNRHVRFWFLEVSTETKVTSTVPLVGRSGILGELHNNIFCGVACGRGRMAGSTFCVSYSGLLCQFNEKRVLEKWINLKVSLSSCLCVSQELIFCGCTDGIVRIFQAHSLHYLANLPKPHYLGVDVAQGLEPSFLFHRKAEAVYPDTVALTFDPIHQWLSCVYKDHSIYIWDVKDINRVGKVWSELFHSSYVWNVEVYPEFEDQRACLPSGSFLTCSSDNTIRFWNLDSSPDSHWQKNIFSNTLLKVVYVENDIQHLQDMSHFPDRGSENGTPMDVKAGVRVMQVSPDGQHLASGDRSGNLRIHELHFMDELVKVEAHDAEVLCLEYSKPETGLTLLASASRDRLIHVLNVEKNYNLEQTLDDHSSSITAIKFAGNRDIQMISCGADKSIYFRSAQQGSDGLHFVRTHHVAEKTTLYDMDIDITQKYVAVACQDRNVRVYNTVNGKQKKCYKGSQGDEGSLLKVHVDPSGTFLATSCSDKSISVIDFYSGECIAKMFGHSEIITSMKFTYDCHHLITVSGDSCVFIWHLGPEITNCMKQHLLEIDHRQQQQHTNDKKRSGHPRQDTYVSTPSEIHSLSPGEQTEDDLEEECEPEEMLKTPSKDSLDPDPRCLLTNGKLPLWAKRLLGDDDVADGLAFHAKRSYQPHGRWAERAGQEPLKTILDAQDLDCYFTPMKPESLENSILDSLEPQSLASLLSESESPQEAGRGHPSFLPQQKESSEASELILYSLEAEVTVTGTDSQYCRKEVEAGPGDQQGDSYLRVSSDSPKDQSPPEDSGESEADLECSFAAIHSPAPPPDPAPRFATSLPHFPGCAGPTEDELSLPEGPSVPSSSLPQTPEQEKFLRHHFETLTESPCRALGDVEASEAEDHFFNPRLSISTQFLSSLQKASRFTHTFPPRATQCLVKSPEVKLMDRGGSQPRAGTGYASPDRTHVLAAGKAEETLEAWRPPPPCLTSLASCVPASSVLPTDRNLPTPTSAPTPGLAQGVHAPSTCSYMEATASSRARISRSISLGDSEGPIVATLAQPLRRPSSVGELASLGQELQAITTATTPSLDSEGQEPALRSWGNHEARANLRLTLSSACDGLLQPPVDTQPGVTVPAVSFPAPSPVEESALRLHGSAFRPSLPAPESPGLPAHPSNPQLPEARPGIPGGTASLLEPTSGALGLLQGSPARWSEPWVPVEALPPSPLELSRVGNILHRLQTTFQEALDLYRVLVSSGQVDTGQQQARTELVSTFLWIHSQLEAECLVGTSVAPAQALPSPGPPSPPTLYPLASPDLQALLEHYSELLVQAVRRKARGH
Sequence of UniProt Q86WV6 (Q86WV6 whole entry, looked up): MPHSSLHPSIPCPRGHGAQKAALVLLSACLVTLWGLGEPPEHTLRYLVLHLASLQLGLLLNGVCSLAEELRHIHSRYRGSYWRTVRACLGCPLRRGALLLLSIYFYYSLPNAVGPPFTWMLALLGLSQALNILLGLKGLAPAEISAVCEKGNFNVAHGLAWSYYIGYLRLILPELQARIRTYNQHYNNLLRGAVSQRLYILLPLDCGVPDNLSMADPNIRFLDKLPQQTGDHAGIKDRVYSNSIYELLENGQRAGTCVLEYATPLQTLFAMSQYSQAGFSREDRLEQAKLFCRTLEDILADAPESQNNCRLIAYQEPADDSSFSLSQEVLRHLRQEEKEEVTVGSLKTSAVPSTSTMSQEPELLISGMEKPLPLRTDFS

log2 fold change, inactive:
TOMM20 (UniProt Q15388) 0.069
VPS50 (UniProt Q96JG6) -0.045
TMEM173 (UniProt Q86WV6) -0.022
VAMP7 (UniProt P51809) -0.032
TMEM214 (UniProt Q6NUQ4) -0.015
WDR43 (UniProt Q15061) -0.048
TMEM104 (UniProt Q8NE00) 0.001
TUT4 (UniProt Q5TAX3) 0.066
UBR2 (UniProt Q8IWV8) 0.029
TRIM23 (UniProt P36406) -0.041
UFM1 (UniProt P61960) -0.079
VARS2, A0A0G2JL52 -0.03
UBA52 (UniProt P62987) 0.159
USP14 (UniProt P54578) -0.03
TOP2A isoform 4 (UniProt P11388) 0.119
TNFRSF10A (UniProt O00220) 0.011
UBXN8 (UniProt O00124) -0.231
TMEM177 (UniProt Q53S58) 0.02
USP24 (UniProt Q9UPU5) 0.016
WARS2 (UniProt Q9UGM6) -0.042
VPS11 (UniProt Q9H270) 0.04
TOE1 (UniProt Q96GM8) 0.058
TNFRSF8 (UniProt P28908) 0.002
UHRF1BP1 (UniProt Q6BDS2) 0.015
UGDH (UniProt O60701) -0.033
UQCR10 (UniProt Q9UDW1) -0.002
UNC119B (UniProt A6NIH7) -0.055
WDR62 isoform 4 (UniProt O43379) -0.043
UFL1 (UniProt O94874) -0.025
TRAM1 (UniProt Q15629) 0.145
TPP1 (UniProt O14773) -0.018
VPS33A (UniProt Q96AX1) 0.099
VDAC1 (UniProt P21796) -0.012
UBAP2L isoform 1 (UniProt Q14157) -0.065
TMEM9 (UniProt Q9P0T7) -0.05
TYW1 (UniProt Q9NV66) 0.003
VPS52 (UniProt Q8N1B4) 0.062
TOM1L1 (UniProt O75674) 0.038
UTP3 (UniProt Q9NQZ2) -0.009
TSC2 (UniProt P49815) -0.17
